Laboratory results reported in the antibiotic and cytotoxicity screens of Wong et al. (2023).
The whole screen tested about 39,000 compounds, of which about 3,300 (8.5%) were called active. The list comes from a sample in which actives are over-represented; it also holds similar structures and randomly drawn compounds.

Test system: HepG2
Assay: cytotoxicity call (relative viability < 0.9)
Settings: 10 µM

Compound | cytotoxicity call
Cc1ccc(C)c(S(=O)(=O)N2[C@@H]3CC[C@@H](C3)[C@H]2c2nc3cccc(OCc4ccc(F)cc4)c3[nH]2)c1 | inactive
C[C@H]1CN([C@@H](C)CO)C(=O)c2cccc(NS(=O)(=O)c3ccc(F)cc3)c2O[C@@H]1CN(C)CC1CC1 | inactive
C[C@@H]1CN([C@@H](C)CO)C(=O)c2cc(C#CCN(C)C)cnc2O[C@H]1CN(C)C(=O)c1ccc2c(c1)OCO2 | inactive
CO[C@@H](CN(C)C(=O)C1CCOCC1)[C@H](C)CN(C(=O)Nc1ccc(C(F)(F)F)cc1)[C@@H](C)CO | inactive
COc1ccc(NC(=O)N(C)C[C@@H]2Oc3ccc(NC(=O)CCCCCC(=O)Nc4ccccc4N)cc3CC(=O)N([C@@H](C)CO)C[C@H]2C)cc1 | inactive
O=c1[nH]nc2ccccn12 | inactive
C[C@@H]1CN([C@@H](C)CO)C(=O)Cc2cc(NC(=O)Nc3cccc4ccccc34)ccc2O[C@@H]1CN(C)Cc1ccc(C(F)(F)F)cc1 | active
C[C@@H]1CN([C@@H](C)CO)C(=O)Cc2cc(NC(=O)Cc3ccccc3)ccc2O[C@H]1CN(C)Cc1ccc(Cl)c(Cl)c1 | inactive
COc1cc(N)ccn1 | active
C[C@@H]1CN([C@@H](C)CO)C(=O)Cc2cc(NS(=O)(=O)c3cn(C)cn3)ccc2O[C@@H]1CN(C)Cc1ccc(C(=O)O)cc1 | inactive
C[C@H](CO)N1C[C@H](C)[C@H](CN(C)S(=O)(=O)c2cccs2)Oc2ccc(NS(=O)(=O)c3ccccc3)cc2CC1=O | inactive
Cc1noc(C)c1NC(=O)N(C)C[C@@H]1OCCCC[C@H](C)Oc2ccc(NC(=O)CCC(F)(F)F)cc2C(=O)N([C@@H](C)CO)C[C@H]1C | inactive
CC(=O)Oc1ccc(C(c2ccc(OC(C)=O)cc2)c2ccccn2)cc1 | inactive
CCOC(=O)[C@H](Cc1c[nH]c2ccccc12)NC(=O)Cn1cc(CN2C(=O)COC[C@H]2c2ccccc2)nn1 | active
COc1ccc(cc1)CN1C[C@]2(CN(C2)S(=O)(=O)c2cn(cn2)C)c2c([nH]c3cc(ccc23)OC)[C@H]1CO | inactive
C[C@@H]1CCCCO[C@@H](CN(C)S(=O)(=O)c2cccs2)[C@H](C)CN([C@H](C)CO)C(=O)c2cc(NC(=O)Nc3ccccc3)ccc2O1 | active
C[C@@H]1CN([C@@H](C)CO)C(=O)Cc2cc(NC(=O)CCCCCC(=O)Nc3ccccc3N)ccc2O[C@@H]1CN(C)C(=O)Nc1ccc(C(F)(F)F)cc1 | inactive
C[C@H](CO)N1C[C@H](C)[C@@H](CN(C)S(=O)(=O)c2ccc(Cl)cc2)Oc2ccc(NC(=O)CCCN(C)C)cc2CC1=O | inactive
C[C@@H]1CN([C@H](C)CO)C(=O)c2cc(NC(=O)CCC(F)(F)F)ccc2O[C@@H]1CN(C)Cc1ccc(Cl)c(Cl)c1 | inactive
COc1ccc(S(=O)(=O)N(C)C[C@@H]2OCCCC[C@@H](C)Oc3ccc(NC(=O)c4ccccc4)cc3C(=O)N([C@H](C)CO)C[C@@H]2C)cc1 | inactive
C[C@@H]1CN([C@@H](C)CO)C(=O)Cc2cc(NC(=O)Cc3cn(C)c4ccccc34)ccc2O[C@H]1CN(C)C(=O)Nc1ccc(C(F)(F)F)cc1 | inactive

Compound | cytotoxicity call
C[C@H](CO)N1C[C@H](C)[C@@H](CN(C)S(=O)(=O)c2cn(C)cn2)Oc2c(NC(=O)Cc3ccccc3)cccc2C1=O | inactive
C[C@H](CO)N1C[C@H](C)[C@@H](CN(C)Cc2ccc(Oc3ccccc3)cc2)Oc2c(NC(=O)Nc3ccc4c(c3)OCO4)cccc2C1=O | inactive
C[C@H]1CCCCO[C@@H](CN(C)C(=O)NC2CCCCC2)[C@@H](C)CN([C@@H](C)CO)C(=O)c2cc(NC(=O)Cc3ccccc3)ccc2O1 | inactive
COCC#Cc1ccc2c(c1)O[C@H](CN(C)C(=O)Nc1ccccc1F)[C@H](C)CN([C@@H](C)CO)S2(=O)=O | inactive
C[C@@H]1CCCCO[C@H](CN(C)Cc2ccccc2)[C@@H](C)CN([C@H](C)CO)C(=O)c2cc(NC(=O)Nc3ccc(C(F)(F)F)cc3)ccc2O1 | active
O=C(N[C@@H](c1ccccc1)c1ccc2ccccc2n1)C1CCN(Cc2cccc(C(F)(F)F)c2)CC1 | inactive
Cc1ccc(S(=O)(=O)Nc2ccc3c(c2)C(=O)N([C@@H](C)CO)C[C@@H](C)[C@@H](CN(C)C(=O)NC2CCCCC2)OCCCC[C@@H](C)O3)cc1 | inactive
CC(C)NC(=O)Nc1ccc2c(c1)CC(=O)N([C@@H](C)CO)C[C@H](C)[C@H](CN(C)S(=O)(=O)c1cccs1)O2 | inactive
COc1ccc(-c2coc3cc(O)ccc3c2=O)cc1 | inactive
C[C@@H]1CCCCO[C@@H](CN(C)C(=O)Nc2ccccc2)[C@H](C)CN([C@H](C)CO)C(=O)c2cc(NS(=O)(=O)c3ccc(F)cc3)ccc2O1 | active
C[C@H]1CN([C@@H](C)CO)C(=O)c2cccc(NC(=O)Nc3ccccc3)c2O[C@H]1CN(C)Cc1ccc(Oc2ccccc2)cc1 | inactive
N[C@@H](Cn1ccnc1)c1ccccc1 | inactive
C[C@H]1CN([C@@H](C)CO)C(=O)c2cc(-c3cccnc3)cnc2O[C@H]1CN(C)Cc1ccc(-c2ccccc2)cc1 | inactive
Cc1ccc(S(=O)(=O)Nc2ccc3c(c2)C(=O)N([C@@H](C)CO)C[C@@H](C)[C@H](CN(C)S(=O)(=O)c2ccc(F)cc2)O3)cc1 | inactive
C[C@@H]1CN([C@H](C)CO)C(=O)c2cc(NC(=O)Nc3ccc4c(c3)OCO4)ccc2O[C@@H]1CN(C)Cc1ccc(C(F)(F)F)cc1 | active
C[C@@H]1CN([C@@H](C)CO)C(=O)Cc2cc(NC(=O)Cc3cn(C)c4ccccc34)ccc2O[C@@H]1CN(C)Cc1ccc(C(F)(F)F)cc1 | active
CN1C(=O)c2cc(NC(=O)Cc3cccs3)ccc2OC[C@@H]2O[C@@H](CC(=O)NCCc3ccncc3)CC[C@@H]21 | inactive
C[C@H](CO)N1C[C@H](C)[C@@H](CN(C)Cc2ccc(C(F)(F)F)cc2)Oc2c(NC(=O)c3ccc(-c4nccs4)cc3)cccc2C1=O | inactive
COCC#Cc1cnc2c(c1)C(=O)N([C@H](C)CO)C[C@@H](C)[C@@H](CN(C)C(=O)CCN1CCCCC1)O2 | inactive
C[C@H](CO)N1C[C@H](C)[C@H](CN(C)Cc2ccc(C(=O)O)cc2)Oc2ccc(NS(=O)(=O)c3cn(C)cn3)cc2CC1=O | inactive
C[C@@H]1CN([C@@H](C)CO)C(=O)c2cc(NC(=O)Nc3ccccc3)ccc2O[C@@H](C)CCCCO[C@H]1CN(C)Cc1ccc(Cl)c(Cl)c1 | inactive
